AMPAR-TARP mod: modulators of AMPA receptor GluA2-stargazin complexes; HEK293 GluA2+stargazin, membrane potential dye (FDSS), glutamate EC50; hits were called plate by plate, in both directions; calls only at 30 µM; 40,000 tested, 3.5% active;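 active = any of four per-well response measures lying three or more SD from its plate-wide compound average, in either direction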
GIRK2 activator: Activates human GIRK2-containing potassium channels. P48051. AID 1259324. activation (% efficacy), % for hits at 37.5 µM. HEK293 GIRK2/NPY4 cells, thallium flux fluorescence. 34,000 tested, under 10 active;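 active = primary screen hit, no activity in plain HEK293 cells, and in GIRK2-only cells above 5% efficacy rising with concentration; inactive = the rest, including fluorescent compounds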;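 also: efficacy is normalized control-subtracted fluorescence 15 s after thallium addition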
Target sequence (P48051 whole entry, looked up): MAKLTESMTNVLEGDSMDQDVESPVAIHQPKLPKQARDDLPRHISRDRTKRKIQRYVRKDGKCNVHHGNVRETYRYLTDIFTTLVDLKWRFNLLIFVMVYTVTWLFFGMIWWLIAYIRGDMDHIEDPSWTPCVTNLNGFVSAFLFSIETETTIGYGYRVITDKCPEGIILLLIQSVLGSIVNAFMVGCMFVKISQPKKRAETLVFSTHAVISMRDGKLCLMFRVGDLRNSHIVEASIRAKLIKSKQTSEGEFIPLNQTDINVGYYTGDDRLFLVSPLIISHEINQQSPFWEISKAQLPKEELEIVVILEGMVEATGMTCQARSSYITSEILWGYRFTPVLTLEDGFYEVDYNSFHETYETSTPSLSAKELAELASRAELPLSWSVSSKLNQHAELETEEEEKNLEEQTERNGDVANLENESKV
* marks the source's active call; other numbers are inactive results; i = inactive; · = not tested or not shown; + = active, no number. The sample as a whole holds a higher share of hits than the screen did.

SMILES	AMPAR-TARP mod	GIRK2 activator
O=C(Cn1nc2c(c1NC(=O)CC1CCCCC1)CSC2)NCC1CCCO1 (stereo unspecified)	i	i
COCCNC(=O)c1ccc2c(=O)n(-c3cc(C)cc(C)c3)c(SCC#N)nc2c1	i	i
COc1ccc(S(=O)(=O)CC(=O)N2CCN(c3nc4c(C)ccc(Cl)c4s3)CC2)cc1	i	·
CN(CCCC(N)=O)S(=O)(=O)c1ccc2c(c1)C(=O)c1ccccc1C2=O	+	·
CCOc1ccccc1NC(=O)Cn1c(=O)n(C(C)C)c(=O)c2nscc21	+	i
Cn1nc2c(c1NC(=O)C1CCN(S(=O)(=O)c3ccc(Cl)s3)CC1)CCC2	i	i
Cc1ccc(S(=O)(=O)N(C)CC(=O)NC(C)(C)CO)cc1	i	i
O=c1ccc(-c2cccs2)nn1CCCNS(=O)(=O)c1ccc(Cl)c(Cl)c1	i	i
COCCNC(=O)CCCn1c(=S)[nH]c2ccc(Br)cc2c1=O	i	i
O=S(=O)(/C=C/c1ccccc1)N1CCN(c2ccc3nnc(-c4ccco4)n3n2)CC1	+	i
Cc1ccc(S(=O)(=O)CCCC(=O)N(CCN(C)C)c2nc3c(C)cccc3s2)cc1	i	i
O=C(CS(=O)(=O)Cc1ccccc1)N1CCN(c2nc3c(Cl)cccc3s2)CC1	+	i
Cn1cccc1C(CNC(=O)C(=O)NCc1ccc(F)cc1)N1CCOCC1 (stereo unspecified)	i	i
CC(C)CS(=O)(=O)NCC1(c2cccs2)CCOCC1	i	i
O=C(CSc1ccc(-c2ccc3ccccc3c2)nn1)NCc1ccc2c(c1)OCO2	i	i
COc1cccc(NC(=O)c2ccc(=O)n(Cc3cccc([N+](=O)[O-])c3)c2)c1	i	i
COc1cccc(C(=O)Nc2nc3ncccc3cc2-c2ccccc2)c1	+	i
O=C(C1CCCC1)N1CCc2ccc(NS(=O)(=O)c3ccc(F)c(Cl)c3)cc21	i	i
CCCOc1cn(-c2ccc(F)cc2)nc1C(=O)NCCC(C)C	+	i
CSc1ccccc1NC(=O)c1ccc(=O)n(Cc2ccccc2F)c1	i	i
Fc1ccc(CN2CCN(c3ccccn3)CC2)cc1	i	·
COc1ccccc1-c1ccc(=O)n(Cc2cccc3ccccc23)n1	i	i
CCC(=O)Oc1ccc2c(c1)O/C(=C\c1ccc(OC)cc1OC)C2=O	i	·
Cc1ccc(S(=O)(=O)N2CCCCC2CC(=O)NC2CCCCCC2)cc1 (stereo unspecified)	+	·
N#C/C(=C\N1CCN(c2ccccc2)CC1)C(=O)NCc1ccco1	i	i
SMILES	AMPAR-TARP mod	GIRK2 activator
Cc1cccc(Cn2ccc3ccn(CC(=O)Nc4cc(C)cc(C)c4)c(=O)c32)c1	·	i
Nc1nc2ccc(S(=O)(=O)N3CCCCC3)cc2s1	+	i
NC(=O)c1ccccc1NC(=O)c1ccc(=O)n(Cc2ccc(F)cc2)n1	i	i
CCC(=O)Nc1sc(SCC(N)=O)nc1-c1ccccc1	i	i
CCCC(=O)Nc1ccc(S(=O)(=O)N2CCN(c3ccc4nncn4n3)CC2)cc1	+	i
O=C(NCc1ccccc1Cl)C(=O)NCC1CCN(C(=O)COc2ccccc2)CC1	i	i
O=C(c1ccccc1C(F)(F)F)N1CCC(Cn2cccn2)CC1	+	i
O=C(CSc1nc(-c2ccco2)cc(C(F)(F)F)n1)N1CCSCC1	i	·
O=C(NCC(O)(c1cccs1)C1CC1)c1cc(Br)ccc1Cl (stereo unspecified)	i	i
Cc1cc(NC(=O)CCCc2ccccc2)n(-c2nc3c(cnn3-c3ccc(C)c(C)c3)c(=O)[nH]2)n1	i	i
COc1ccc(S(=O)(=O)N2CCN(c3ccc(Nc4cccnc4)nn3)CC2)cc1	+	i
CCOc1ccc(-c2ccc(OCCNS(=O)(=O)c3ccccc3)nn2)cc1	i	i
CC(c1ccccc1)n1c(C2CC(=O)N(Cc3ccccc3)C2)nc2ccccc21 (stereo unspecified)	+	·
CCn1c(CNC(=O)c2ccco2)nc2ccccc21	·	i
Cc1ccc(CNc2nc3c(c(=O)n(C)c(=O)n3C)n2CC(N)=O)cc1	i	·
COc1ccc(CCC(=O)NCCn2ncc3c(N4CCCCC4)ncnc32)cc1	+	i
Cc1nc2c(ccc3nc(NC(=O)CCCS(=O)(=O)c4ccccc4)sc32)s1	+	i
O=C(CSc1nc(=O)n(CCCO)c2c1CCC2)N1CCc2ccccc21	+	i
CC(C)CCNC(=O)CCCCn1c(=O)c2ccccc2n(CC(=O)NCc2ccccc2)c1=O	+	·
O=C(NCC(O)(c1cccs1)C1CC1)c1ccco1 (stereo unspecified)	i	i
CC(=O)c1ccc(NC(=O)Cn2c(=O)n(Cc3ccccc3)c(=O)c3nscc32)cc1	+	i
O=S(=O)(NCC1CCN(C2CCCC2)CC1)c1ccc2c(c1)CCCC2	+	i
O=C(Nc1ccc(O)cc1)C(=O)Nc1ccc(F)c([N+](=O)[O-])c1	+	i
COc1ccc(S(=O)(=O)CCC(=O)Nc2ccccc2Oc2ccccc2)cc1	i	i
CCN(C1CCCCC1)S(=O)(=O)c1ccc(C(=O)Nc2ncnc3sccc23)cc1	+	i
SMILES	AMPAR-TARP mod	GIRK2 activator
O=C(Nc1ccc2c(c1)N(C(=O)C1CCCO1)CC2)c1ccc(C(F)(F)F)cc1 (stereo unspecified)	+	i
CN1CCOc2ccc(NC(=O)C3(c4ccccc4)CCOCC3)cc2C1=O	i	i
O=C(C1CC1)N1CCN(Cc2nnnn2-c2ccc(F)c(F)c2)CC1	i	i
O=C(NCC1CCN(C(=O)COc2ccccc2)CC1)Nc1ccccc1F	i	i
COc1ccccc1-c1ccc(N2CCN(C(=O)Nc3ccc(Cl)cc3)CC2)nn1	i	·
CC(=O)N1CCN(c2ccnc3c2c(=O)n(CC(=O)Nc2ccc(F)cc2)c(=O)n3C)CC1	i	·
C=CCN1CC(c2nc3ccccc3n2Cc2ccc(Cl)c(Cl)c2)CC1=O (stereo unspecified)	i	·
COc1ccc(C(CNC(=O)C(=O)NC2CCCC2)N2CCOCC2)cc1 (stereo unspecified)	i	i
Cc1nn(C2CCS(=O)(=O)C2)c(C)c1CC(=O)N1CCn2c1nc1ccccc12 (stereo unspecified)	i	i
CCCCN1CC(c2nc3ccccc3n2Cc2ccc(Cl)cc2)CC1=O (stereo unspecified)	i	·
CCOC(=O)c1ccc2nc(NC(=O)Cc3ccc(OCC)cc3)sc2c1	i	·
Cc1c(C)n2c3c(=O)n(CC(=O)OCc4ccccc4)c(=O)n(C)c3nc2n1C(C)C	i	i
O=c1ccc(-c2ccco2)nn1CCCNS(=O)(=O)c1ccc2c(c1)OCCO2	i	i
COc1ccc(-n2nnc3c(N4CCN(C(=O)c5ccccc5SC)CC4)ncnc32)cc1	+	·
COc1ccc(Nc2cc(C)nc(-n3cc([N+](=O)[O-])cn3)n2)cc1	i	i
O=C(NCC(c1ccco1)N1CCOCC1)NC1CCCCC1 (stereo unspecified)	i	i
Cc1onc(-c2ccccc2Cl)c1C(=O)NC1CCCC(O)C1 (stereo unspecified)	i	i
CCSc1nnc2[nH]c(=O)c(C)c(C)n12	i	i
O=S(=O)(NCC1CCN(C2CCCC2)CC1)c1ccc(F)c(Cl)c1	i	i

Screens: PubChem BioAssay, several laboratories
